The panel holds about 79,000 compounds, 15% with a hit somewhere; the sample as a whole holds those more often. A number with no mark means an inactive call. Cut-off read from the data, not from the text of the source: active = growth inhibition above about 70%; inactive = the rest. Where a SMILES comes first, the peptide text is derived from it. Bridges are numbered along the chain shown (N, C = ends).

One assay is described as follows: NCI Yeast Anticancer Drug Screen. Data for the mec2-1 strain (AID 157). The settings on record: S. cerevisiae mec2-1 strain, at 50.0 µM, stronger effect = higher value. The method in brief: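 Strain: mec2-1 (DNA repair/cell cycle alteration). Compound exposure, then growth measured; inhibition expressed relative to vehicle.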
For the compound `COc1ccccc1-n1c(NN)nc2ccc(Br)cc2c1=O`, the growth inhibition is 13.4%. Same read-out and setting: with `CC(=O)OCC1OC(Sc2ccc([N+](=O)[O-])cc2)C(OC(C)=O)C(OC(C)=O)C1OC(C)=O` (stereo not drawn) the figure was -11.8%; with `CCCCCC(O)(CCCC)CCCCC`, -1.65%. For the compound `C(=N\c1nccs1)/c1ccc(/C=N/c2nccs2)cc1`, the growth inhibition was -5.2%. Same read-out and setting: with `C=CCCCCCCCCC(=O)N/N=C/c1ccc(NC(C)=O)cc1` the figure was 6.55%; with `Cc1ccc(-c2nc3ccccc3cc2N)cc1`, 7.65%; with `CCOC(=O)CC(CC(=O)OCC)(C(=O)OCC)C(=O)OCC`, 4.45%. Still for that read-out and setting: with `CCOC(=O)c1c[nH]c(C(=O)OCC)c1C` the figure was 6.6%. Still for that read-out and setting: with `CCOC(=O)C1CSSCC(N)C(=O)N1` (stereo not drawn) (H-Cys-Cys-OEt; disulfide 1-2; configuration not given here) the figure was -1.25%. Turning to `Cn1nc(-c2ccccc2)c(C(=O)/C=C/c2ccc(F)cc2)c(N2CCCCC2)c1=O`, the growth inhibition was 8.55%.

Regarding `O=c1[nH]c2cc3[nH]c4ncccc4c(=O)c3cc2[nH]1`, the growth inhibition is 0.15%.

Regarding `Nc1c(Br)c(Cl)c(Br)c2c1-c1ccc(Cl)cc1C2`, the growth inhibition is -4.8%. Take `CCOC(=O)N1CCc2cc(OC)c(OC)c3c2c1cc1cc(OC)c(OC)cc13`: the growth inhibition was 18.9%.

Another assay is described as follows: NCI Yeast Anticancer Drug Screen. Data for the sgs1 mgt1 strain (AID 161).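 Note: 0% = growth of cultures given vehicle only.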 The conditions noted are these: S. cerevisiae sgs1 mgt1 strain, at 50.0 µM, stronger effect = higher value. The method in brief:
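Genetically altered yeast, compound exposure, growth inhibition relative to vehicle.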
Turning to `Cc1cc([NH-])c([NH-])cc1C.[Cl][Pt+2][Cl]`, the growth inhibition is -0.15%. For the compound `NC(=O)CCCC(C(N)=O)(c1ccccc1)c1ccccc1`, the growth inhibition is 3.25%.

For `CCCCOC(=O)c1ccc(NC(=O)Nc2ccc(SC)cc2)cc1`, the growth inhibition is 19.2%. As for `O=C(NN1C(=O)CSC1c1ccccc1F)c1ccncc1` (stereo not drawn), the growth inhibition is 21.6%. On to `Nc1nc2ncc(=O)[nH]c2c(=O)[nH]1`, for which the growth inhibition is -8.55%. With `CC(=O)NC(C(=O)O)C(C)(C)S` (stereo not drawn), the growth inhibition was -4.7%. Still for that read-out and setting: with `CCc1ccccc1NC(C)=O` the figure was -8.7%; with `CC(O)CNCC(C)(C)N` (stereo not drawn), -4.8%; with `COc1ccc(Nc2nc(NS(=O)(=O)c3cc(C)c(Cl)cc3S)n[nH]2)cc1`, 3.65%. As for `O=C(Nc1cccc(Cl)c1Cl)c1cc(/C=C/c2ccc([N+](=O)[O-])cc2)on1`, the growth inhibition was -12.8%.

Regarding `COC(=O)c1cc(NS(=O)(=O)c2ccc(N)cc2)cc(C(=O)OC)c1`, the growth inhibition is -7.5%. On the same count and under the same terms, with `CC(=O)N1C(=O)C(=O)c2cc(Cl)ccc21` the figure was 3.95%; with `Cc1cc2ccc(OC(=O)c3ccc(N=C(N)N)cc3)cc2oc1=O`, -29.6%; with `Nc1ncnc2c1ncn2-c1ccccc1Cl`, -4.95%. Consider `Cc1nc2c(N3CCCCC3)ncnc2o1`, for which the growth inhibition was -6.15%. For the compound `CCCC(C)OC(=O)CC(c1ccccc1)N1CCCCC1` (stereo not drawn), the growth inhibition was 23.4%. Take `CC(=O)c1cc([N+](=O)[O-])c(O)c([N+](=O)[O-])c1O`: the growth inhibition is -14.6%.

As to `Brc1nc(-[n+]2ccccc2)[n-]c1Br`, the growth inhibition is -13.9%. Take `O=c1c2ccccc2[nH]c2ccc(O)cc12`: the growth inhibition is 4.8%. The same measure, in the same setting: with `CCOC(=O)c1nc(SC)sc1NC(=O)c1ccc(OC)cc1` the figure was 13.1%. The same measure, in the same setting: with `CCOC(=O)Nc1cc2c(c(N)n1)N=C(CN(C)c1ccccc1)CN2` the figure was 59.5%; with `COc1ccc2c(c1)C(O)C(NCc1ccccc1)C2` (stereo not drawn), -0.45%; with `NC(=S)N/N=C/C=C/c1ccco1`, 30.6%. On the same count and under the same terms, with `COC(=O)c1ncn(C(C(=O)OC)C(=O)OC)c1O` the figure was -4.75%; with `CCOC(=O)C1C2CC3C(CC21C)C3(C)C` (stereo not drawn), -12.9%; with `CCOC(=O)c1cc2ccccc2oc1=O`, -8.75%. On to `Nc1ncnc2c1ncn2C1CCC(COS(N)(=O)=O)C1` (stereo not drawn), for which the growth inhibition is 5%. In the case of `COc1ccccc1-n1c(NN)nc2ccc(Br)cc2c1=O`, the growth inhibition was 27.4%.

As to `CC(=O)OCC1OC(Sc2ccc([N+](=O)[O-])cc2)C(OC(C)=O)C(OC(C)=O)C1OC(C)=O` (stereo not drawn), the growth inhibition was -12.1%. Still for that read-out and setting: with `CCCCCC(O)(CCCC)CCCCC` the figure was 1.85%; with `C(=N\c1nccs1)/c1ccc(/C=N/c2nccs2)cc1`, 1.6%. Consider `C=CCCCCCCCCC(=O)N/N=C/c1ccc(NC(C)=O)cc1`, for which the growth inhibition was 7.1%. Turning to `Cc1ccc(-c2nc3ccccc3cc2N)cc1`, the growth inhibition is -0.45%. Turning to `CCOC(=O)CC(CC(=O)OCC)(C(=O)OCC)C(=O)OCC`, the growth inhibition was 8.55%. As to `CCOC(=O)c1c[nH]c(C(=O)OCC)c1C`, the growth inhibition is 4.2%.

Take `CCOC(=O)C1CSSCC(N)C(=O)N1` (stereo not drawn) (H-Cys-Cys-OEt; disulfide 1-2; configuration not given here): the growth inhibition was -11.6%. Still for that read-out and setting: with `Cn1nc(-c2ccccc2)c(C(=O)/C=C/c2ccc(F)cc2)c(N2CCCCC2)c1=O` the figure was -0.95%; with `O=c1[nH]c2cc3[nH]c4ncccc4c(=O)c3cc2[nH]1`, -22.7%; with `Nc1c(Br)c(Cl)c(Br)c2c1-c1ccc(Cl)cc1C2`, -1.4%. On the same count and under the same terms, with `CCOC(=O)N1CCc2cc(OC)c(OC)c3c2c1cc1cc(OC)c(OC)cc13` the figure was -4.55%.

These data come from PubChem BioAssay (NCI).
